Activity calls are given as the source filed them.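 Rule for the calls: active = compound restoring hERG potassium channel current, after block by a reference inhibitor, at any concentration tried; inactive = no current restored at any concentration tried.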

The target in this test is Voltage-gated inwardly rectifying potassium channel KCNH2 (Homo sapiens) (UniProt Q12809). As to the kind of experiment: dose-dependent reversal of dofetilide hERG block – manual patch clamp, HEK293 cells, dose response (AID 2638). The following applies: tail current; current remaining: measured here: rescue from 100 nM dofetilide block, at 50 µM, stronger effect = higher value unless noted; series mostly up to 100 µM; potentiation: at the top concentration.
Chain of Voltage-gated inwardly rectifying potassium channel KCNH2 (Homo sapiens) (Q12809 whole entry, looked up): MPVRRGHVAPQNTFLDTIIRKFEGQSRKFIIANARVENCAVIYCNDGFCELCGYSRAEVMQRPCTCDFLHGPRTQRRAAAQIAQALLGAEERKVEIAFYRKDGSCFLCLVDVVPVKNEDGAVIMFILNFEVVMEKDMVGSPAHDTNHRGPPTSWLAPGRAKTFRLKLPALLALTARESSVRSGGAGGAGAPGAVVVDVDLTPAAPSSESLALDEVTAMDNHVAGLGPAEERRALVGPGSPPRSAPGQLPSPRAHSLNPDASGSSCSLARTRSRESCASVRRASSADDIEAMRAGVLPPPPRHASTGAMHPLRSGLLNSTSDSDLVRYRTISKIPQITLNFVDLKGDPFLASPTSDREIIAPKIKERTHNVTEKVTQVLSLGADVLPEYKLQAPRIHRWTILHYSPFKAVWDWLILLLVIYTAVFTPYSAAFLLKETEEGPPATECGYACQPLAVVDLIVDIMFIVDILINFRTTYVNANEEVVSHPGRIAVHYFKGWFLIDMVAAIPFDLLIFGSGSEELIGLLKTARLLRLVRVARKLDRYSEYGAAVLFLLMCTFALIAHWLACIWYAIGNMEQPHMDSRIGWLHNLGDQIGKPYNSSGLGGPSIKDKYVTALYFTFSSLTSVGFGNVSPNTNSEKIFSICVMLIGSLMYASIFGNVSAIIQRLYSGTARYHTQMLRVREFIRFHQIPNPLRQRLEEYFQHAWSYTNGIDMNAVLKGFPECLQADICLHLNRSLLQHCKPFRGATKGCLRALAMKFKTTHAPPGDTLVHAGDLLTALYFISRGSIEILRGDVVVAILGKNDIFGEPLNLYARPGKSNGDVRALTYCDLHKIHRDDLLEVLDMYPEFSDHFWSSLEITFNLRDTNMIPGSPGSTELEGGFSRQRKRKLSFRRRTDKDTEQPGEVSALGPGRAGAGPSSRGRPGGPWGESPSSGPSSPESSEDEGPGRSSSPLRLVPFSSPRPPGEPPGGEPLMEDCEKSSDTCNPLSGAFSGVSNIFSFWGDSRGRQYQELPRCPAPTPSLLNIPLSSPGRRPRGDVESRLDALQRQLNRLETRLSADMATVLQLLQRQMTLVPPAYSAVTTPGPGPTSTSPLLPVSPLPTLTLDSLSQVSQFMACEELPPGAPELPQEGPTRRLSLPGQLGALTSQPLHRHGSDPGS
Take `O=C(COc1ccc2ccccc2c1Br)Nc1cccnc1`: the “potentiation” value was 383% (inactive) and the current remaining amounted to 1%.
As to `O=C(O)c1cc(Cl)ccc1Nc1nc2cc(Cl)ccc2o1`, the current remaining was 4.15%.
Same read-out and setting: then `CCC1CCCCN1C(=S)NC(=O)c1cccs1` (centres undefined), with 46.5% [measured here: rescue from 100 nM dofetilide block, at 10 µM, stronger effect = higher value].
